# From PMC7862700, “An all-to-all approach to the identification of sequence-specific readers for epigenetic DNA modifications on cytosine”
# What was measured:
# Test in all cases: DAPPL (digital affinity profiling via proximity ligation, sequencing); 10 mM Tris-HCl pH 7.5, 50 mM NaCl, 1 mM DTT, 4% glycerol, room temperature, 30 min; GST-TFs on glutathione beads, 16-mer random dsDNA library, 0.1% formaldehyde crosslink after washing; high values mean tight binding
# FLI1 = target: T1, FLI1 (Homo sapiens, UniProt Q01543 1-452); conditions: protein: recombinant; tags: N-terminal GST; dsDNA, one strand shown
# T1 sequence: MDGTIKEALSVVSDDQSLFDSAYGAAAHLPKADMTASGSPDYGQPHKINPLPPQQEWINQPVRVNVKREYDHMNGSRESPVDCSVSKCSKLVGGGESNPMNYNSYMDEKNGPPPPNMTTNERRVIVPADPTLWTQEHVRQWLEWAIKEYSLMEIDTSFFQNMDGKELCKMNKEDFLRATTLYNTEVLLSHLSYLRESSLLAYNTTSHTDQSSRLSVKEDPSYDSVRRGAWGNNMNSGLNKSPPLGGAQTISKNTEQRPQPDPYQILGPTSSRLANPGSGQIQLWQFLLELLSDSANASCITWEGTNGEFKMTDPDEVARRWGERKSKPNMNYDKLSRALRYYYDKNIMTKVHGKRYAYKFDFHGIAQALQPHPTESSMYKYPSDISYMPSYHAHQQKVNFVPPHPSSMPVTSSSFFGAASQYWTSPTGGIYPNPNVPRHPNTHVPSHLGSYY
# How it was run: (§1)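 Human transcription factors were made in yeast as GST fusions, captured on glutathione beads and barcoded with DNA. With a tag-only sample included, the pool was incubated with 200 nmole of a random double-stranded 16-mer DNA library in Tris/NaCl/DTT/glycerol buffer at room temperature for 30 min, then crosslinked with 0.1% formaldehyde after washing, ligated by proximity, amplified and sequenced. For binding signal, each hexamer's read frequency for a factor is divided by its frequency for the tag-only sample.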
# ELK1 = target: T2, ELK1 (Homo sapiens, UniProt P19419 1-428); conditions: protein: recombinant; tags: N-terminal GST; dsDNA, one strand shown
# T2 sequence: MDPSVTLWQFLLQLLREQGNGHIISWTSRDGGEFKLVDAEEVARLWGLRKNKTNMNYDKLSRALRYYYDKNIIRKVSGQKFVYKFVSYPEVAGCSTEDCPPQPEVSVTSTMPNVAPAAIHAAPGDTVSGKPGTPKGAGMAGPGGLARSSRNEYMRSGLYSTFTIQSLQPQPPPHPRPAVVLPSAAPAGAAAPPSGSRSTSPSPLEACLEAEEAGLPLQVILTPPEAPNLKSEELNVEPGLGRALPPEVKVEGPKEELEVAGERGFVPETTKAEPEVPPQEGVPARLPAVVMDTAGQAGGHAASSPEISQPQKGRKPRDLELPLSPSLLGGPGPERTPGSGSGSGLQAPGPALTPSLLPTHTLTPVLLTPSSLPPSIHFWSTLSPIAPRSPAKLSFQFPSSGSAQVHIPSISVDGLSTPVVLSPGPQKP
# How it was run: as §1
# GABPA = target: T3, GABPA (Homo sapiens, UniProt Q06546 1-454); conditions: protein: recombinant; tags: N-terminal GST; dsDNA, one strand shown
# T3 sequence: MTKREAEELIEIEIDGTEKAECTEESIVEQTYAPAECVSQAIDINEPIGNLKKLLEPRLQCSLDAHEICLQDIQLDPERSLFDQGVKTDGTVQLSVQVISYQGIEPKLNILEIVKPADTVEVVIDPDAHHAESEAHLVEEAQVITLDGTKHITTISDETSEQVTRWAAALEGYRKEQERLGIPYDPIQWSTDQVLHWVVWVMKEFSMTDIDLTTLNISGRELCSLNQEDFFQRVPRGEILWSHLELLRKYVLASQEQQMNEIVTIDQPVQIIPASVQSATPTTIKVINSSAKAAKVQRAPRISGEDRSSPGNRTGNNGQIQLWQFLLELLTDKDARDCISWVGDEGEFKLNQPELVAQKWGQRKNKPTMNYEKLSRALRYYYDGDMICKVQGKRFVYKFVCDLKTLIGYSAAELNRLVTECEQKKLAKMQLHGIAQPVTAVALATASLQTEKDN
# How it was run: as §1
# ERG = target: T4, ERG (Homo sapiens, UniProt P11308 1-479); conditions: protein: recombinant; tags: N-terminal GST; dsDNA, one strand shown
# T4 sequence: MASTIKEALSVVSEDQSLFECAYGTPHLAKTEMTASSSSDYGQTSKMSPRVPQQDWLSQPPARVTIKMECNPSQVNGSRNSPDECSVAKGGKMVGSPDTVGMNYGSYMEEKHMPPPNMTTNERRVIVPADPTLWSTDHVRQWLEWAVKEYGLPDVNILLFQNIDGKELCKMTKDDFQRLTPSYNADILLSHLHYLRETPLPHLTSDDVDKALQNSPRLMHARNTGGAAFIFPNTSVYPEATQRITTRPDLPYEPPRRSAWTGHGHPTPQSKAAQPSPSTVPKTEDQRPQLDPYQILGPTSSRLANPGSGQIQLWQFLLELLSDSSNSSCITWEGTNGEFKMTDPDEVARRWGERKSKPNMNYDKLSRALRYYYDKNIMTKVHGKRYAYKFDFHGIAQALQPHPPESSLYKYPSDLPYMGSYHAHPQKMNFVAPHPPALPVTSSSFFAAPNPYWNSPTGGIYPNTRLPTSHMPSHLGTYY
# How it was run: as §1
# ELF1 = ELF1 (Homo sapiens, UniProt P32519 1-619); conditions: protein: recombinant; tags: N-terminal GST; dsDNA, one strand shown
# ELF1, sequence (P32519 whole entry): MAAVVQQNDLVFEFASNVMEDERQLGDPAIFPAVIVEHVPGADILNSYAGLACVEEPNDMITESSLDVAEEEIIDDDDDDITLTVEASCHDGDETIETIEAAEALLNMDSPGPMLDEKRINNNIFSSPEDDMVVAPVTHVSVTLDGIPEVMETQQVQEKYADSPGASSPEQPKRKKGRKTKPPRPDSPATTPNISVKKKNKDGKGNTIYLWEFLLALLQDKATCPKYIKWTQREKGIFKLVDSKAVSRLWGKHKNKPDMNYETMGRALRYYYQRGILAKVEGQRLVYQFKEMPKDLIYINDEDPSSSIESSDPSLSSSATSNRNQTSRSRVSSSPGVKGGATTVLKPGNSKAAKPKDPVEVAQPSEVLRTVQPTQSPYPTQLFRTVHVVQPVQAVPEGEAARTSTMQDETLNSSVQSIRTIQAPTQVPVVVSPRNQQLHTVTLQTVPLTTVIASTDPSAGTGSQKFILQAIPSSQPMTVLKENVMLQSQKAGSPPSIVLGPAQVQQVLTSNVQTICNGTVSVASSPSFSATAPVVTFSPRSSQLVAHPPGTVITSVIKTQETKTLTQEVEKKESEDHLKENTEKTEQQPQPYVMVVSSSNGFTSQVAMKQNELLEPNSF
# How it was run: as §1
# EHF = target: T5, EHF (Homo sapiens, UniProt Q9NZC4 1-300); conditions: protein: recombinant; tags: N-terminal GST; dsDNA, one strand shown
# T5 sequence: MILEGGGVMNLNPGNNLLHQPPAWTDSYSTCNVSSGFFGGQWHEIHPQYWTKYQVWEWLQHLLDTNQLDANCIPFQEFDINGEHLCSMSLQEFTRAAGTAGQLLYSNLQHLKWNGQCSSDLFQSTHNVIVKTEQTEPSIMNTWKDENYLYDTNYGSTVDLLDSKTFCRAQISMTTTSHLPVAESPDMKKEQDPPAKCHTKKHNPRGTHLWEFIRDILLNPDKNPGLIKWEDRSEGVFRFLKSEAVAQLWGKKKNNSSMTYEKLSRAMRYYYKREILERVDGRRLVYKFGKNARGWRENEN
# How it was run: as §1
# SPI1 = SPI1 (Homo sapiens, UniProt P17947 1-270); conditions: protein: recombinant; tags: N-terminal GST; dsDNA, one strand shown
# How it was run: as §1
# SPIB = SPIB (Homo sapiens, UniProt Q01892 1-262); conditions: protein: recombinant; tags: N-terminal GST; dsDNA, one strand shown
# SPIB, sequence (Q01892 whole entry): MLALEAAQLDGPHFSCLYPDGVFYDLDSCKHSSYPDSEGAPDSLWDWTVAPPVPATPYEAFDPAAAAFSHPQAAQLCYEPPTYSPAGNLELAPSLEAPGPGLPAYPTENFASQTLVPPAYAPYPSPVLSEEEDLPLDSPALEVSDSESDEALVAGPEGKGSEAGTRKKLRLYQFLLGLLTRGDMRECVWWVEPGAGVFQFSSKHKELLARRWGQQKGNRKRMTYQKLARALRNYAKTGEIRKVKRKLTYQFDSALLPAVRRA
# How it was run: as §1
# ELK3 = target: T6, ELK3 (Homo sapiens, UniProt P41970 1-407); conditions: protein: recombinant; tags: N-terminal GST; dsDNA, one strand shown
# T6 sequence: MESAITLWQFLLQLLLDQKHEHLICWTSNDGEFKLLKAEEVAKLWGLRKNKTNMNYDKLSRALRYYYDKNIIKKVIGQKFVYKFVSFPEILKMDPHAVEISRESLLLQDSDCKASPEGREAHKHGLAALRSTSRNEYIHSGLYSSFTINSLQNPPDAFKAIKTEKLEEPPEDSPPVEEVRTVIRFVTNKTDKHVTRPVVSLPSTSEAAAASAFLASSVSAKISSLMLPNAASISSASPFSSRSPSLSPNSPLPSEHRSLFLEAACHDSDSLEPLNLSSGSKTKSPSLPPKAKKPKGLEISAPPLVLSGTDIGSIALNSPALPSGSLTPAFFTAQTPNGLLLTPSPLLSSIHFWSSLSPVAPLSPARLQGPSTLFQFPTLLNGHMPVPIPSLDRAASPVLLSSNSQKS
# How it was run: as §1
# FEV = target: T7, FEV (Homo sapiens, UniProt Q99581 1-238); conditions: protein: recombinant; tags: N-terminal GST; dsDNA, one strand shown
# T7 sequence: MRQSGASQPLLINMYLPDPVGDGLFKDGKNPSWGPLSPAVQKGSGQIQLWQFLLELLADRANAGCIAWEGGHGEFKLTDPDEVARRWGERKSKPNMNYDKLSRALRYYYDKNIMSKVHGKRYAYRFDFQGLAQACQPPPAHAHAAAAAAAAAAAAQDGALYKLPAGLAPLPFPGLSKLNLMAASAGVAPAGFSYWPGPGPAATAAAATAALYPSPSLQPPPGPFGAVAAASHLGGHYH
# How it was run: as §1
# ETV5 = ETV5 (Homo sapiens, UniProt P41161 1-510); conditions: protein: recombinant; tags: N-terminal GST; dsDNA, one strand shown
# ETV5, sequence (P41161 whole entry): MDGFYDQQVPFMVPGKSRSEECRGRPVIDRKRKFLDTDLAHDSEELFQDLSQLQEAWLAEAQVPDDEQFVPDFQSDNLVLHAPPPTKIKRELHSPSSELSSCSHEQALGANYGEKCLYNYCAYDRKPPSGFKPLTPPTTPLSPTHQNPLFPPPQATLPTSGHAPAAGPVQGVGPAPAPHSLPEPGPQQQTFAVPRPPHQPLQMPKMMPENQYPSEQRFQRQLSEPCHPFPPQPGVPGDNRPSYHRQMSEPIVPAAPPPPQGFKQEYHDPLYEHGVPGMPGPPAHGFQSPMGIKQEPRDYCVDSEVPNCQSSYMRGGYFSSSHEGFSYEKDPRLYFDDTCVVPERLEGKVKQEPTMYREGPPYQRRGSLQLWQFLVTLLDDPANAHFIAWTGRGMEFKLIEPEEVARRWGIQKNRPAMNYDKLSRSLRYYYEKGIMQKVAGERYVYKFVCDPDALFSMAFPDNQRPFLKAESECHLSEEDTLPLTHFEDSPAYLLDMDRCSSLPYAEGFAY
# How it was run: as §1
# HSF1 = HSF1 (Homo sapiens, UniProt Q00613 1-529); conditions: protein: recombinant; tags: N-terminal GST; chain copies: 3; dsDNA, one strand shown
# HSF1, sequence (Q00613 whole entry): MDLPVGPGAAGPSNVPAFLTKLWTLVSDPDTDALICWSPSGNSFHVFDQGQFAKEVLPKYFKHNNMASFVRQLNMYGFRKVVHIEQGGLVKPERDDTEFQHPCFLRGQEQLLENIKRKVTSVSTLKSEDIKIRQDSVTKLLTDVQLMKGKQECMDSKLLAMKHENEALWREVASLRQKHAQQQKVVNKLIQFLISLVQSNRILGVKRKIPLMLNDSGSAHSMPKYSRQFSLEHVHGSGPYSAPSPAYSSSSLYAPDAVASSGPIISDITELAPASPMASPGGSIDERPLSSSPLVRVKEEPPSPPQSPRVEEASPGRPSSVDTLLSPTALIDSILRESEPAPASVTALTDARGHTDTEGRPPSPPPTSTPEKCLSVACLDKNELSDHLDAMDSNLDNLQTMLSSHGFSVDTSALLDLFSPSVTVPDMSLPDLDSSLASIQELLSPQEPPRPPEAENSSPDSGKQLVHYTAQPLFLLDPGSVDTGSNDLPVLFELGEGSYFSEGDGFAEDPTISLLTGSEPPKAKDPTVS
# How it was run: as §1
# SPIC = target: T8, SPIC (Homo sapiens, UniProt Q8N5J4 1-248); conditions: protein: recombinant; tags: N-terminal GST; dsDNA, one strand shown
# T8 sequence: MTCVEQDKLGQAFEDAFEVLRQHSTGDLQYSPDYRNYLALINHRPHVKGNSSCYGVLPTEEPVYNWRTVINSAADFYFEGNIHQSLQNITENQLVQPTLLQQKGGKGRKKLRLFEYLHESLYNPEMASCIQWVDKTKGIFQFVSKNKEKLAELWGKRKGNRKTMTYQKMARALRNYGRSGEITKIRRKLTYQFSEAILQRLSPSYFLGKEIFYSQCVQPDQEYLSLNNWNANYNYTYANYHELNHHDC
# How it was run: as §1
# ELF4 = ELF4 (Homo sapiens, UniProt Q99607 1-663); conditions: protein: recombinant; tags: N-terminal GST; dsDNA, one strand shown
# ELF4, sequence (Q99607 whole entry): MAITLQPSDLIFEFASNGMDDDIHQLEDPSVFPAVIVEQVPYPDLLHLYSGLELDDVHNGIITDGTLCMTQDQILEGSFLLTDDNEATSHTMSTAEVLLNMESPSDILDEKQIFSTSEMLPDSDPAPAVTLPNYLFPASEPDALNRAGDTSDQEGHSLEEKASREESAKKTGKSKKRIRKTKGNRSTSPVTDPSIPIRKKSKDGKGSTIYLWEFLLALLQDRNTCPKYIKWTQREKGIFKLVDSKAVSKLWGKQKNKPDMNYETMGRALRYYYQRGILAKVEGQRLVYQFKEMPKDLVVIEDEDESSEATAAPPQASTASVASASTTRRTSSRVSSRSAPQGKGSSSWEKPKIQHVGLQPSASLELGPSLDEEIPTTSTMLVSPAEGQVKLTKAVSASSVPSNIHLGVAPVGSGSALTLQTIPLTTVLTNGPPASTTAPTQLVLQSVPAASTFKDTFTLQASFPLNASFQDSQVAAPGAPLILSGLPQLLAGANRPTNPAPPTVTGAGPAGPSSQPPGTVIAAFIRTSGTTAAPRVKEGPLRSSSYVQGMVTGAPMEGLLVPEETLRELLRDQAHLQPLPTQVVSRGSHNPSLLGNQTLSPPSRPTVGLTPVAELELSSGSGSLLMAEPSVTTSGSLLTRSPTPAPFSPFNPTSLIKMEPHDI
# How it was run: as §1
# ELK4 = target: T9, ELK4 (Homo sapiens, UniProt P28324-2 1-405); conditions: protein: recombinant; tags: N-terminal GST; dsDNA, one strand shown
# T9 sequence: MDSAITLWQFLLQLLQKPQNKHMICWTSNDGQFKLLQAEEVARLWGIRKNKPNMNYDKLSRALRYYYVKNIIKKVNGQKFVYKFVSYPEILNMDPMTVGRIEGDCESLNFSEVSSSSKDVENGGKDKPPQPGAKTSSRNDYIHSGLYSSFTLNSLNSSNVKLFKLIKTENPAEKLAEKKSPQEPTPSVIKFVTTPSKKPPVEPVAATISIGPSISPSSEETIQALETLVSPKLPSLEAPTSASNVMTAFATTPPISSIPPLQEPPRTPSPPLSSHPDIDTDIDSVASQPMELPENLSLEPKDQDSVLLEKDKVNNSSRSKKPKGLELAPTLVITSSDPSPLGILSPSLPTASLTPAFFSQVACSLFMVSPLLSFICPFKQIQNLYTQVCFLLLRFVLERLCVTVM
# How it was run: as §1
# ETV2 = target: T10, ETV2 (Homo sapiens, UniProt O00321 1-342); conditions: protein: recombinant; tags: N-terminal GST; dsDNA, one strand shown
# T10 sequence: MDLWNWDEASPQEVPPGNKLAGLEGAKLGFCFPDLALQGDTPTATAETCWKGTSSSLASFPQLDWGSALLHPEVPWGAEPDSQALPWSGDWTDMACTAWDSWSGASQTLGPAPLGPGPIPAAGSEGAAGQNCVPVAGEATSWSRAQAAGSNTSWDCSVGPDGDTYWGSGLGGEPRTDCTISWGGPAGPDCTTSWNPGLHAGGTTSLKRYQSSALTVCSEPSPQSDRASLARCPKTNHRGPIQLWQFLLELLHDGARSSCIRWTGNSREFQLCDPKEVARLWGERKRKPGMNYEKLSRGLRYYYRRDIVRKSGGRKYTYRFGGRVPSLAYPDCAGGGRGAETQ
# How it was run: as §1
# ELF3 = target: T11, ELF3 (Homo sapiens, UniProt P78545 1-371); conditions: protein: recombinant; tags: N-terminal GST; dsDNA, one strand shown
# T11 sequence: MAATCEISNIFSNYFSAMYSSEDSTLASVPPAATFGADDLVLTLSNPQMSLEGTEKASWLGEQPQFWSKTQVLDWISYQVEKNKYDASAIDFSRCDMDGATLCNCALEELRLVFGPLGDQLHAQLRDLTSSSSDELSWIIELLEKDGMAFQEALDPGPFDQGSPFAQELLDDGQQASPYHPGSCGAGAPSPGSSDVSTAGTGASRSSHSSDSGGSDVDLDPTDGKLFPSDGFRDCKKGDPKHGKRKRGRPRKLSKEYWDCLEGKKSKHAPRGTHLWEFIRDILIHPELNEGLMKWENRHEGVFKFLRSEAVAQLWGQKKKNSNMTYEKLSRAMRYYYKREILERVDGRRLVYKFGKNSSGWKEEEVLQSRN
# How it was run: as §1
# CRX = CRX (Homo sapiens, UniProt O43186 1-299); conditions: protein: recombinant; tags: N-terminal GST; dsDNA, one strand shown
# CRX, sequence (O43186 whole entry): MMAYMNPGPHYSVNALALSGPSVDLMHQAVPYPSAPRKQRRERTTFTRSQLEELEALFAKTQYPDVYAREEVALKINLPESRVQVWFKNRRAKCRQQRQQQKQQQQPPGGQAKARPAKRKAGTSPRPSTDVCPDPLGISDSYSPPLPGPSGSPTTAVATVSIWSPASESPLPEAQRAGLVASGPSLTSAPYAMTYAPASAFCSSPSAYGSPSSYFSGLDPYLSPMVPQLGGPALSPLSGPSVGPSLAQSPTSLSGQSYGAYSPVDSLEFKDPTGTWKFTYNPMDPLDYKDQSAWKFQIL
# How it was run: as §1
# ETV1 = ETV1 (Homo sapiens, UniProt P50549 1-477); conditions: protein: recombinant; tags: N-terminal GST; dsDNA, one strand shown
# ETV1, sequence (P50549 whole entry): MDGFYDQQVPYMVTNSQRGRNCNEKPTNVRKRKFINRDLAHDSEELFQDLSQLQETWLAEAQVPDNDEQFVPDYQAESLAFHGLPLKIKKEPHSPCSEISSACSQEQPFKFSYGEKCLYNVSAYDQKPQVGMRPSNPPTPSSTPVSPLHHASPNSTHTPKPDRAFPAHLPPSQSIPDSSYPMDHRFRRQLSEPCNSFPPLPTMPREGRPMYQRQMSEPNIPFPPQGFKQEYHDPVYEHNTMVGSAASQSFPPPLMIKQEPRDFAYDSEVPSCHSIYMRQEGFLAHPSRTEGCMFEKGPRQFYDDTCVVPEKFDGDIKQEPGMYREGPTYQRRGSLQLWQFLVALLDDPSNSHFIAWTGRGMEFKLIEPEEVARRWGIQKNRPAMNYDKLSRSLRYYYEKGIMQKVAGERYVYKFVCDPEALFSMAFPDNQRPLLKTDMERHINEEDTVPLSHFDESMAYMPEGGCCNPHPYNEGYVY
# How it was run: as §1
sequence,measurement,setting,value
TTGATC,binding signal,FLI1,"1.21 fold enrichment (6-mer frequency, TF over GST control)"
same,binding signal,ELK1,"1.22 fold enrichment (6-mer frequency, TF over GST control)"
same,binding signal,GABPA,"1.21 fold enrichment (6-mer frequency, TF over GST control)"
same,binding signal,ERG,"1.19 fold enrichment (6-mer frequency, TF over GST control)"
same,binding signal,ELF1,"1.21 fold enrichment (6-mer frequency, TF over GST control)"
same,binding signal,EHF,"1.12 fold enrichment (6-mer frequency, TF over GST control)"
same,binding signal,SPI1,"1.23 fold enrichment (6-mer frequency, TF over GST control)"
same,binding signal,SPIB,"1.3 fold enrichment (6-mer frequency, TF over GST control)"
same,binding signal,ELK3,"1.26 fold enrichment (6-mer frequency, TF over GST control)"
same,binding signal,FEV,"1.17 fold enrichment (6-mer frequency, TF over GST control)"
same,binding signal,ETV5,"1.26 fold enrichment (6-mer frequency, TF over GST control)"
same,binding signal,HSF1,"1.48 fold enrichment (6-mer frequency, TF over GST control)"
same,binding signal,SPIC,"1.25 fold enrichment (6-mer frequency, TF over GST control)"
same,binding signal,ELF4,"1.14 fold enrichment (6-mer frequency, TF over GST control)"
same,binding signal,ELK4,"1.14 fold enrichment (6-mer frequency, TF over GST control)"
same,binding signal,ETV2,"1.09 fold enrichment (6-mer frequency, TF over GST control)"
same,binding signal,ELF3,"1.01 fold enrichment (6-mer frequency, TF over GST control)"
same,binding signal,CRX,"1.71 fold enrichment (6-mer frequency, TF over GST control)"
same,binding signal,ETV1,"1.15 fold enrichment (6-mer frequency, TF over GST control)"
